Test results as given in PubChem BioAssay AID1117319 (Southern Research Institute, 2015).
Where “and” joins values, the source holds several entries; their conditions need not be identical. Equal entries are not always repeated. The whole screen tested about 260,000 compounds, of which about 1,500 (0.58%) were called active. Another 5% or so got no clear call; they are omitted.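 How the source made its calls: active means inhibition above a set limit at one or more doses, reproduced on every date tested; inconclusive means results disagree between test dates, or hit never tested in dose response; inactive means the rest.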 Only a sample is shown. Measured potencies and affinities stand elsewhere.

Each compound was assayed against Virion infectivity factor (Human immunodeficiency virus type 1 group M subtype B (isolate BH10)) + Virion infectivity factor (Human immunodeficiency virus type 1 group M subtype B (isolate BRU/LAI)) + Virion infectivity factor (Human immunodeficiency virus type 1 group M subtype B (isolate PCV12)) + Virion infectivity factor (Human immunodeficiency virus type 1 group M subtype B (isolate HXB2)) + DNA dC->dU-editing enzyme APOBEC-3G (Homo sapiens) (UniProt P69720+P69721+P69722+P69723+Q9HC16) (assay: HIV-1 Vif–A3G interaction blockers – biochemical, TR-FRET, GST-Vif 1-94, biotin-A3G peptide, dose response retest, primary screen (AID 1117319;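 further: Vif residues 1-94 fused to GST binding biotinylated APOBEC3G peptide 110-148; 0% = full assay without inhibitor and 100% = GST in place of GST-Vif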)). Settings: TR-FRET GST-Vif / biotin-A3G peptide binding; hits give high values.

inhibition, inactive:
O=C(c1cccn2c(=O)c3ccccc3nc12)N1CCN(Cc2ccc3c(c2)OCO3)CC1 3%, CN(C)CCn1cnc2c(c1=N)C(c1ccccc1)c1ccc3ccccc3c1O2 (configuration not stated) -7.72%, CC1(C)Cc2ccccc2C(C(=O)c2ccccc2)=N1 -10.3%, CCOC(=O)c1cc2sccc2n1CC(=O)N1CCCc2ccccc21 -4.99%, CCN1CCN(CC(=O)N2N=C(c3cccs3)CC2c2ccc(C)cc2)C(=O)C1=O (configuration not stated) 1.42%, Cc1csc(NC(=O)COc2ccc3c(C)cc(=O)oc3c2)n1 -13.9%, Cc1cccc(N2CCN(C(=O)CCNS(=O)(=O)c3ccc4c(c3)CCC(=O)N4)CC2)c1C -0.88%, CC(=O)c1ccc(N2CCN(C(=O)c3cc(C)on3)CC2)cc1 11.8%, CC(c1cccs1)N(C)Cc1nc(CCc2ccccc2)no1 (configuration not stated) 2.69%, CN1C(=O)[C@H]2[C@@H](c3ccc(C(F)(F)F)cc3)N[C@]3(CCCN(CC4CCCCC4)C3=O)[C@H]2C1=O 2.73%, CCN(CC(=O)NC1CCS(=O)(=O)C1)C(=O)C(c1ccccc1)c1ccccc1 (configuration not stated) 1.78% and 11.2%, CC(=O)N1CCN(S(=O)(=O)c2cccc(C(=O)NNC(=O)COc3c(C)cccc3C)c2)CC1 -12.3%, N#CCN1C(=O)C(=O)N(Cc2cccc(C(F)(F)F)c2)C1=O -1.35%, CC(NC(=O)c1ccccc1[N+](=O)[O-])C1CC2CCC1C2 (configuration not stated) 1.73%, O=C(Nn1cnc2ccccc2c1=O)c1ccc([N+](=O)[O-])cc1 -7.54%, c1ccc(CNn2nnnc2-c2ccccc2)cc1 1.36%, Oc1ccc(NCc2ccc(OCc3ccccc3)cc2)cc1 17.4%, O=[N+]([O-])c1ccc(COc2cccc(CNc3ccc(Br)cc3)c2)cc1 2.31%, CN(C)S(=O)(=O)c1ccc(N2CCCC2)c(C(=O)Nc2nc3c(ccc4ccccc43)s2)c1 -35.6%, O=C(NCc1nnnn1-c1ccc(F)c(F)c1)C(=O)c1c[nH]c2ccccc12 11.1%, Cc1cccc(N2CCN(C3=NC(=O)C(Cc4ccccc4)S3)CC2)c1 (configuration not stated) 14.4%, O=C1C=Cc2ccccc2/C1=C/c1[nH]c(=O)[nH]c1O -10.7%, CCN1C(=C2C(=O)c3ccccc3C2=O)C=Cc2ccccc21 26.5%, O=C1CC(NS(=O)(=O)c2cccnc2)CN1c1ccc(F)cc1 (configuration not stated) -4.88%, N#Cc1ccccc1Sc1ccccc1C(=O)Nc1ccc(Br)cc1 5.46%, C(=C1/CCCC2=C1Nc1ncnn1C2c1ccccc1)/c1ccccc1 (configuration not stated) 0.53%, Fc1ccccc1/C=C1\CCCC2=C1Nc1nnnn1C2c1ccccc1F (configuration not stated) 15.4%, CCOC(=O)c1ccc(N/C=C2/CCCC(C)C2=O)cc1 (configuration not stated) 1.6%, CC1CCC/C(=C\Nc2ccc(C(=O)O)cc2)C1=O (configuration not stated) 4.93%, Cc1cc(C(=O)O)ccc1N/C=C1\CCCC(C)C1=O (configuration not stated) 10.9%, CC1CCC/C(=C\Nc2ccccc2C(=O)O)C1=O (configuration not stated) 5.74%, Cc1ccc(C(=O)NCCc2csc(-c3cccnc3)n2)cc1 3.26%, O=C(CCC(=O)NNC(=O)c1ccc([N+](=O)[O-])cc1)NCc1ccccc1 6.94%, O=C(NCCO)c1cc2ccccc2cc1O 2.23% and 6.09%, CCCCCCCCSC1=CC(=O)C(OC)=C(OC)C1=O 31.4%, COC1=CC(=O)C(OC)=C(OC)C1=O 5.9%, CSCCC(NC(=O)c1ccco1)C(=O)NCCc1ccc(Cl)cc1 (configuration not stated) -15.8%, CC(=O)c1ccccc1NS(=O)(=O)c1ccccc1Cl -6.08%, CCN(CC)C(=O)Oc1ccc2c(c1)O/C(=C\c1ccco1)C2=O 12.6%, COC(=O)COc1ccc2c(c1)O/C(=C\c1ccco1)C2=O 24%, CC(C)Nc1nc2cccnc2s1 -0.88%, O=C(Nc1ccc(NC(=O)c2cccs2)cc1)c1ccc2c(c1)OCCO2 3.57%, COc1ccc(N2CCN(C(=O)CCc3c[nH]c4ccccc34)CC2)cc1 3.01%, O=C(CCc1c[nH]c2ccccc12)N1CCN(c2ccc(F)cc2)CC1 -3.01%, O=C(/C=C/c1ccccc1Cl)N(Cc1ccc(Cl)cc1)C1CCS(=O)(=O)C1 (configuration not stated) 23.6%, CCC(C)c1ccccc1NC(=O)c1cccnc1 (configuration not stated) -3.72%, Cc1cc(Cl)c(S(=O)(=O)NC2CCCC2)cc1OCC(=O)NC1CCCCC1 -2.05%, Cc1cc(Cl)c(S(=O)(=O)N2CCCC2)cc1OCC(=O)NC1CCCCC1 -1.25%, CC(=O)c1cccc(N(CC(=O)Nc2ccc(F)cc2F)S(C)(=O)=O)c1 7.3%, O=C(NNc1cccc(Cl)n1)Nc1cccc(C(F)(F)F)c1 2.4%, Cc1cc(C)cc(NC(=O)CSc2nnc(-c3ccccc3C)o2)c1 27.4%, COc1cc(NC(=O)c2cccc(Cl)c2)ccc1NC(=O)c1cccs1 2.27%, Cc1ccsc1C(=O)C1CCCN(Cc2cn(C)nc2-c2ccccc2)C1 (configuration not stated) -6.7%, Cc1cc(C)c(C#N)c(Oc2ccc(O)cc2)n1 0.3%, Cc1cc(C)c(C#N)c(Oc2ccc(F)cc2)n1 18.6%, O=C1c2ccc([N+](=O)[O-])cc2C(=O)N1CNc1ccccn1 3.96%, N#CCCN(Cc1ccccc1)C(=O)c1nccnc1C(=O)O -11%, O=C(N/N=C/c1cn(Cc2ccccc2)c2ccccc12)c1ccncc1 8.92%, O=C(N/N=C/c1cn(Cc2ccccc2)c2ccccc12)c1cccnc1 -5.6%, Cc1ccc(S(=O)(=O)Cc2c(C)noc2C)cc1 3.86%, O=C(/C=C/c1ccc(O)cc1)c1ccc(O)cc1O 9.02%, O=CN/C=C/c1cccc(O)c1 -10.2%
